Screening data (PubChem)
CYP2C19 inh: blockers of cytochrome P450 2C19 activity – biochemical, luminescence, ADME assay, primary screen; P33261; CYP2C19 Supersomes, luciferin-H EGE luminescence, 30 min; inhibition, % at 5 µM; 21% of 96,000 active; AID 778, 2007;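 active = CYP2C19 inhibition above a set limit at 5 µM in the primary screen, cut at about 50% in these data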;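 note: plate controls were negative control wells for no effect and 2.5 mM tranylcypromine positive control for full effect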
CYP2C9 inh: blockers of cytochrome P450 2C9 activity – biochemical, luminescence, ADME assay, primary screen; P11712; CYP2C9 Supersomes, luciferin-H conversion; inhibition, % at 5 µM; 20% of 96,000 active;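 active = blocking of liver enzyme CYP2C9 beyond about 50% at 5 µM, limit read from the data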
CYP2C19 activ: human CYP2C19 activators, primary screen, biochemical, luminescence; Cytochrome P450 2C19 (Homo sapiens), P33261; AID 1025, 2008; activation factor at 5 µM; 96,000 tested, under 10 active; recombinant CYP2C19, luciferin-H EGE luminescence; stronger effect = higher value; 0 = fully inhibited enzyme, 1 = untreated enzyme;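 active = activation factor of at least 2 at 5 µM in the primary screen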;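 note: 0 = wells with 2.5 mM tranylcypromine and 1 = vehicle-only wells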
Pyk2 oligo antag: antagonists of Pyk2 self-association, primary screen, Q293 cells, FERM NanoBiT luminescence, HTS; z-score (the deposit names both 25 µM and 10 µM); stronger effect = lower value; Protein-tyrosine kinase 2-beta (Homo sapiens), Q14289; 0.83% of 99,000 active;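 active = Z-score of -3 or lower, scaled per plate to the spread of control and sample wells; inactive = z-score above -3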;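 note: negative z-score means lost luminescence so less FERM oligomerization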
Target sequence (Q14289 whole entry, looked up): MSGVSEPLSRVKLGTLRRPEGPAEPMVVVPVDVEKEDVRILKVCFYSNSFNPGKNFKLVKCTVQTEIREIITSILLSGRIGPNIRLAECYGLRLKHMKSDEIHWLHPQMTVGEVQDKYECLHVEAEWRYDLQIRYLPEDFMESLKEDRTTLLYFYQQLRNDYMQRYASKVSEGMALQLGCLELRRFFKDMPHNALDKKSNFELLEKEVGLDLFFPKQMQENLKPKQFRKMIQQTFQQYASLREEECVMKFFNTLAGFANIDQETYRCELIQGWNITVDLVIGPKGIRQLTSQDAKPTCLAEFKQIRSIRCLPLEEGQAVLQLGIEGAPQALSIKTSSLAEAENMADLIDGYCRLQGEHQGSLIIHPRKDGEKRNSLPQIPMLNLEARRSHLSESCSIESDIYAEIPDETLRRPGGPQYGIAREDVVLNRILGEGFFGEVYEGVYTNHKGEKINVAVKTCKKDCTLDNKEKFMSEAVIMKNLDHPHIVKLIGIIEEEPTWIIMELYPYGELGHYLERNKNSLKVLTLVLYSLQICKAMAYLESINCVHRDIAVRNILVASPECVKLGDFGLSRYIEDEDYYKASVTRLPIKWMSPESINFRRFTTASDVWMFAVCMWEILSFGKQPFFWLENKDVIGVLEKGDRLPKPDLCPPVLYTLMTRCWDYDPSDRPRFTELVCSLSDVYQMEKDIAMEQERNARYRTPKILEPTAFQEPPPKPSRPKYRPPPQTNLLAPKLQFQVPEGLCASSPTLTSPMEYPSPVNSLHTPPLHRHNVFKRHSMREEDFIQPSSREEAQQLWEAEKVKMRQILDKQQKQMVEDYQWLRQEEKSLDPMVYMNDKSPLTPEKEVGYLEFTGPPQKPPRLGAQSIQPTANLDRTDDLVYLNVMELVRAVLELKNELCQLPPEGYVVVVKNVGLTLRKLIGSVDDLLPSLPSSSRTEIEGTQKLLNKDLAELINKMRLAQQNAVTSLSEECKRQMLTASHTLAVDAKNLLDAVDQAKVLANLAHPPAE
CYP2C9 activ: human CYP2C9 activators, primary screen, biochemical, luminescence. Cytochrome P450 2C9 (Homo sapiens), P11712. recombinant CYP2C9, luciferin-H conversion; stronger effect = higher value; factor 1 = untreated enzyme, 0 = blocked. activation factor at 5 µM. 1.4% of 96,000 active. AID 1024, 2008;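 active = activation factor of 2 or more for CYP2C9 at a 5 µM dose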;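 note: 0 = sulfaphenazole-blocked wells and 1 = vehicle-only wells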
An asterisk follows results filed as active. The list is not random: actives were taken first. Their share in the collection is about 28%.

Results for CC1=C(C(=O)OC(C)C)C(c2cccs2)C(C(=O)OC(C)C)=C(C)N1 ?
Pyk2 oligo antag: -2.23

What do the screens show for `O=C(OCCN=C1NS(=O)(=O)c2ccccc21)c1ccncc1`?
CYP2C19 inh: -18.6; CYP2C9 inh: 77.6*; CYP2C19 activ: 1.2; Pyk2 oligo antag: 0.12; CYP2C9 activ: 0.2

Results for CN1CCN(S(=O)(=O)c2ccc(=O)[nH]c2)CC1 ?
CYP2C19 inh: -7.5; CYP2C9 inh: -2.2; CYP2C19 activ: 1.1; Pyk2 oligo antag: 0.22; CYP2C9 activ: 1

How did N#CCCN(C(=O)COC(=O)c1ccc2c(c1)NC(=O)CS2)c1ccc2c(c1)OCCO2 do in these assays?
CYP2C19 inh: 5.4; CYP2C9 inh: 18.6; CYP2C19 activ: 0.9; Pyk2 oligo antag: -0.64; CYP2C9 activ: 0.8

What do the screens show for `CCCCC(=O)NC1(C(F)(F)F)C(=O)Nc2c1c(=O)n(C)c(=O)n2C` (stereo unspecified)?
CYP2C19 inh: 10.9; CYP2C9 inh: 0.3; CYP2C19 activ: 0.9; Pyk2 oligo antag: -0.79; CYP2C9 activ: 1

Results for COCCNc1nnc(SCC(=O)c2ccc3c(c2)OCO3)s1 ?
CYP2C19 inh: 53.4*; CYP2C9 inh: 26.5; CYP2C19 activ: 0.5; Pyk2 oligo antag: -0.04; CYP2C9 activ: 0.7

Results for Cc1ccc(C(=O)Oc2cc(C)n(C)c(=O)c2)cc1 ?
CYP2C19 inh: 0.2; CYP2C9 inh: -0.6; CYP2C19 activ: 1; Pyk2 oligo antag: -1.46; CYP2C9 activ: 1

What do the screens show for `Cc1cc(C(=O)OCC(=O)Nc2ccc(F)cc2)c(C)o1`?
CYP2C19 inh: 60.9*; CYP2C9 inh: -10.5; CYP2C19 activ: 0.4; Pyk2 oligo antag: 0.13; CYP2C9 activ: 1.1

Results for Cc1cc(=O)[nH]c(SCC(=O)c2ccc(C(C)C)cc2)n1 ?
CYP2C19 inh: 33.6; CYP2C9 inh: 11.7; CYP2C19 activ: 0.7; Pyk2 oligo antag: 1.13; CYP2C9 activ: 0.9

What do the screens show for `COc1ccc(CNC(=O)Nc2cccs2)cc1OC`?
CYP2C19 inh: 40.9; CYP2C9 inh: 5.4; CYP2C19 activ: 0.6; Pyk2 oligo antag: 0.21; CYP2C9 activ: 0.9

What do the screens show for `CCN(CC)c1ccc(C2CC(=O)NC3=C2C(=O)CC(C)(C)C3)cc1` (stereo unspecified)?
CYP2C19 inh: 0.2; CYP2C9 inh: -7.5; CYP2C19 activ: 1; Pyk2 oligo antag: -0.02; CYP2C9 activ: 1.1

Results for Cc1ccc(C(=O)N2CCCC(c3nc4c(nnn4Cc4ccccc4)c(=O)[nH]3)C2)cc1 (stereo unspecified) ?
CYP2C19 inh: 9.8; CYP2C9 inh: 47.1; CYP2C19 activ: 0.9; Pyk2 oligo antag: 0.88; CYP2C9 activ: 0.5

What do the screens show for `COc1ccccc1CNC(=O)c1ccccc1N(C)S(C)(=O)=O`?
CYP2C19 inh: 29.0; CYP2C9 inh: 7.7; CYP2C19 activ: 0.7; Pyk2 oligo antag: -0.02; CYP2C9 activ: 0.9

How did CC(C)N(CCc1ccncc1)C(=O)Nc1ccc(Cl)c(Cl)c1 do in these assays?
CYP2C19 inh: 99.5*; CYP2C9 inh: 99.2*; CYP2C19 activ: 0; CYP2C9 activ: 0

How did O=C(Nc1ccc(S(=O)(=O)N2CCOCC2)cc1)c1cccs1 do in these assays?
CYP2C19 inh: 14.9; CYP2C9 inh: 9.1; CYP2C19 activ: 0.9; Pyk2 oligo antag: 0.26; CYP2C9 activ: 0.9

Results for COc1ccc(OC)c(S(=O)(=O)NCc2csc(-c3ccccc3)n2)c1 ?
CYP2C19 inh: 61.8*; CYP2C9 inh: 37.3; CYP2C19 activ: 0.4; Pyk2 oligo antag: 1.22; CYP2C9 activ: 0.6

How did O=C1c2oc3ccc(F)cc3c(=O)c2C(c2ccccc2)N1CC1CCCO1 (stereo unspecified) do in these assays?
CYP2C19 inh: 18.7; CYP2C9 inh: 62.5*; CYP2C19 activ: 0.8; Pyk2 oligo antag: -0.22; CYP2C9 activ: 0.4

How did COc1cc2c(cc1OC)C(C)N(C(=O)c1cc3ccccc3o1)CC2 (stereo unspecified) do in these assays?
CYP2C19 inh: 41.9; CYP2C9 inh: 32.9; CYP2C19 activ: 0.6; Pyk2 oligo antag: -1.59; CYP2C9 activ: 0.7

Results for Cc1ccc(S(=O)(=O)NCC(=O)N(CC(=O)NCc2ccco2)Cc2ccc3c(c2)OCO3)cc1 ?
CYP2C19 inh: 30.6; CYP2C9 inh: 28.4; CYP2C19 activ: 0.7; Pyk2 oligo antag: -0.29; CYP2C9 activ: 0.7

How did O=C(C1CCCN(S(=O)(=O)c2cccnc2)C1)N1CCn2c1nc1ccccc12 (stereo unspecified) do in these assays?
CYP2C19 inh: -3.7; CYP2C9 inh: 5.8; CYP2C19 activ: 1; CYP2C9 activ: 0.9

Results for CC(=O)c1ccc(NC(=O)Nc2ccc(NS(=O)(=O)c3ccc(C)cc3)cc2)cc1 ?
CYP2C19 inh: 5.8; CYP2C9 inh: 7.7; CYP2C19 activ: 0.9; Pyk2 oligo antag: 1.16; CYP2C9 activ: 0.9

What do the screens show for `COC(=O)c1c(NC(=O)C2CC=CCC2C(=O)O)sc(C)c1C` (stereo unspecified)?
CYP2C19 inh: 20.6; CYP2C9 inh: 71.2*; CYP2C19 activ: 0.8; Pyk2 oligo antag: 0.87; CYP2C9 activ: 0.3

What do the screens show for `COc1ccc(C2Nc3ccccc3C(=O)N2Cc2ccco2)cc1COc1ccc([N+](=O)[O-])cc1` (stereo unspecified)?
CYP2C19 inh: 39.2; CYP2C9 inh: 96.4*; CYP2C19 activ: 0.6; Pyk2 oligo antag: -1.08; CYP2C9 activ: 0

What do the screens show for `CN(C)S(=O)(=O)NC(c1ccccc1)c1ccccc1`?
CYP2C19 inh: 82.8*; CYP2C9 inh: 59.8*; CYP2C19 activ: 0.2; Pyk2 oligo antag: -1.08; CYP2C9 activ: 0.4

What do the screens show for `COC(=O)C1=C(C)NC(C)=C(C(=O)OC)C1/C=C/c1ccccc1`?
CYP2C19 inh: 46.7; CYP2C9 inh: 55.2*; CYP2C19 activ: 0.5; Pyk2 oligo antag: -2.58; CYP2C9 activ: 0.4

What do the screens show for `CCN1C=C(Cc2ccccc2C)C2=C(C1)C(c1ccccc1C)C(C#N)=C(N)O2` (stereo unspecified)?
CYP2C19 inh: 85.2*; CYP2C9 inh: 98.6*; CYP2C19 activ: 0.1; Pyk2 oligo antag: 1.67; CYP2C9 activ: 0

What do the screens show for `Cn1c(=O)c2c(SCc3cccnc3)nc(CC(C)(C)C)nc2n(C)c1=O`?
CYP2C19 inh: 89.6*; CYP2C9 inh: 97.8*; CYP2C19 activ: 0.1; CYP2C9 activ: 0

How did CC1CCN(CCOCCOc2ccc(Cl)cc2Br)CC1 do in these assays?
CYP2C19 inh: 3.6; CYP2C9 inh: 17.0; CYP2C19 activ: 1; Pyk2 oligo antag: 1.21; CYP2C9 activ: 0.8

Results for Cn1c(-n2c(CCCN3C(=O)c4ccccc4C3=O)nc3ccccc3c2=O)nc2ccccc21 ?
CYP2C19 inh: 46.2; CYP2C9 inh: 63.7*; CYP2C19 activ: 0.5; Pyk2 oligo antag: -0.72; CYP2C9 activ: 0.4
